# About 83,000 compounds went through this panel and 20% of them were active in at least one assay; those are over-represented in the sample as a whole.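 Plates (96-well) were seeded with cells, treated with compound at one concentration, and incubated for 48 hours before percent growth was determined.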 A number with no mark means an inactive call. The source made the active and inactive calls. The calls were made as follows: active = growth percent below 10; inactive = the rest.
# Test system: HCC-2998 colon
# Assay: NCI-60 one-dose screen, 48 h (100 = growth as untreated, 0 = no growth, -100 = all killed)
# Details: 10 µM unless noted
row,Structure (SMILES),growth
1,Cc1ccc(S(=O)(=O)c2nc(S(=O)(=O)c3ccc(C)cc3)c(N3CCC(O)CC3)s2)cc1,90.6%
2,Cc1sc2c(c1C)C(c1ccc(Cl)cc1)=N[C@@H](CC(=O)NCCCCCNC(=O)COc1ccc(C3CCC(=O)NC3=O)cc1)c1nnc(C)n1-2 (stereo partly specified),-10.8% (active)
3,COc1ccc2c(c1)C(=N/N=C(\C)c1ccc(OC)c(S(N)(=O)=O)c1)C(=O)N2,111%
4,COc1cc2oc(-c3cccc(C(=O)Nc4ccc(Cl)cc4)c3)cc(=O)c2c(OCCNC(=O)[C@H](CCC(=O)OC(C)(C)C)NC(=O)OC(C)(C)C)c1OC,118%
5,COc1ccc(-c2nc3cc(C)ccc3n2CC(=O)N=Nc2c(O)[nH]c3ccc(Cl)cc23)cc1,-1.72% (active)
6,C=CC[N+](C)(C)CCn1c2ccccc2c2nc3cc(C)c(C)cc3nc21,96.2%
7,O=C(c1ccc(OCCN2CCOCC2)cc1)C1[C@H](c2ccc(Cl)cc2)[C@@H](c2ccccc2)NC12C(=O)Nc1ccc(Br)cc12 (stereo partly specified),-41.2% (active)
8,N#Cc1c(-c2ccc(Br)cc2)nc2n[nH]c(-c3ccc(Br)cc3)c2c1-c1ccc(F)cc1,108%
9,Cc1ccccc1[C@H]1C(C(=O)c2ccc(Cl)cc2)C2(N[C@@H]1c1ccccc1)C(=O)Nc1ccc(Cl)cc12 (stereo partly specified),-54.2% (active)
10,COc1cc(C2CC(c3cc(OC)c(OC)c(OC)c3)=NN2C(C)=O)ccc1OCc1ccccc1 (stereo unspecified),71.2%
11,Cc1cccc(NC(=O)[C@]23CCC(C)(C)CC2C2=CCC4[C@@]5(C)C[C@@H](O)[C@H](O)[C@@](C)(CO)C5CC[C@@]4(C)[C@]2(C)CC3)c1 (stereo partly specified),-64% (active)

# — PubChem BioAssay (NCI)
